Data: PubChem BioAssay AID1745845 (National Center for Advancing Translational Sciences (NCATS), 2022)
Out of some 360,000 compounds screened, about 2,600 (0.72%) were called active. Inconclusive results (about 5%) are left out. The call rests on the fitted dose curve; in most records, active means well fitted inhibition curve with a large enough effect; inconclusive means small, poorly fitted or top-dose-only effect; inactive means no such curve, though single readings can be large or run the other way. The list comes from a sample in which actives are over-represented; it also holds similar structures and randomly drawn compounds. Entries that show only a call come without a potency.

assay: Primary qHTS for Inhibitors of ATXN expression; conditions: HEK-293 ATXN2-luciferase reporter, luminescence, 24 h; series mostly up to 57 µM; further: nearly all actives have a fitted effect of over 55% in size
Outline: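 qHTS (up to 57 uM final) was run with 24 h compound exposure of reporter cells at 37 °C. Each well was multiplexed: SteadyGlo luminescence measured ATXN2-luciferase expression after a fluorogenic Gly-Phe-AFC viability readout (25 uM final).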
Potency means the concentration at half of the fitted maximal effect.

Structure (SMILES)	Potency
CN(C)S(=O)(=O)c1ccc(Oc2ccc(S(=O)(=O)N(C)C)cc2)cc1	inactive
CC(C)(C)c1cc(C(=O)NN)n(Cc2ccc(Cl)cc2Cl)n1	12.6 µM (active)
COc1ccc(C2CC(c3ccccc3)=NN2C(=O)COC(=O)COc2ccccc2)cc1 (centres undefined)	inactive
CC=CC[C@@H](C)C(=O)[C@H]1C(=O)N[C@@H](C(C)C)C(=O)N(C)CC(=O)N(C)[C@@H](CC(C)C)C(=O)N[C@@H](C(C)C)C(=O)N(C)[C@@H](CC(C)C)C(=O)N[C@@H](C)C(=O)N[C@H](C)C(=O)N(C)[C@@H](CC(C)C)C(=O)N(C)[C@@H](CC(C)C)C(=O)N(C)[C@@H](C(C)C)C(=O)N1C	inactive
COc1ccc(NC(=O)Cn2c(=O)cc(C)c3c(C)nn(-c4cccc(Cl)c4C)c32)cc1OC	inactive
COc1c(C)cc(C(O)c2ncc(-c3cccc(C(F)(F)F)c3)[nH]2)cc1C (centres undefined)	inactive
COc1ccc(NC(=O)Nc2cccc(-c3noc(C)n3)c2)cc1	inactive
CCOC(=O)N1CCN([N+]([O-])=NOc2ccc([N+](=O)[O-])cc2[N+](=O)[O-])CC1	inactive
N=C1C(c2nc3ccccc3s2)=C(O)CN1NC(=O)c1ccc([N+](=O)[O-])cc1	inactive
O=C(NC1CCCC1)C1CCN(C(=O)Nc2cccc(Cl)c2)CC1	inactive
CCOCCCNC(=O)c1cn(CC)c2ccc(S(=O)(=O)N3CCc4ccccc4C3)cc2c1=O	inactive
COc1cccc2[nH]c(C(=O)NCCc3ccccc3)cc12	inactive
O=C(NC(=O)c1ccccc1)Nc1ccccc1O	inactive
CC(=O)NC(c1cccs1)c1cc(Br)c2cccnc2c1O (centres undefined)	5.01 µM (active)
CC(C(C)N1CC(=O)NC(=O)C1)N1CC(=O)NC(=O)C1 (centres undefined)	inactive
CC1=CC(C)(C)Nc2ccc(OC(=O)C(Cc3ccccc3)N3C(=O)C4CCCCC4C3=O)cc21 (centres undefined)	inactive
Cn1cc(C(=O)c2ccc(Cl)cc2Cl)cc1C(=O)NN	inactive
CN1C(=O)C[C@H](C(=O)N[C@@H](Cc2cnc[nH]2)C(=O)N2CCC[C@@H]2C(N)=O)NC1=O	inactive
CN(C)C(=O)c1cccc(-c2cnc3c(NC=O)cc(-c4ccc(F)cc4)cn23)c1	25.1 µM (active)
O=C(NCc1ccccc1)C1CCN(S(=O)(=O)c2ccc3[nH]c(=O)ccc3c2)CC1	inactive
CC1(C)OC[C@@H](COC(=O)CCc2ccc(OC[C@@H](O)CNCCNC(=O)N3CCOCC3)cc2)O1	inactive
CC(C)(C)OC(=O)N1CCC(c2c(C(=O)N3CCc4ccccc4C3)cnn2-c2ccc(F)cc2)CC1	inactive
Cc1cc(Cl)ccc1-c1nc(NCCN(C)C)nc2ccsc12	inactive
C=CCn1c(C)cc(C2=NNC(=NCC)SC2)c1C	0.447 µM (active)
COc1ccc(OC)c(-c2nc(C(N)=O)c3c(n2)n(-c2ccc4c(c2)OCO4)c(=O)n3C)c1	inactive

Structure (SMILES)	Potency
Cc1ccc2[nH]c(=O)c(CN(CCCN(C)C)C(=O)Nc3cccc(Cl)c3)cc2c1	15.8 µM (active)
CCOc1ccc(CNCCSc2nnnn2C)cc1	inactive
COc1ccc(C2CC(c3ccc([N+](=O)[O-])cc3)=NN2C(C)=O)cc1 (centres undefined)	inactive
COc1cccc(NC(=O)c2csnn2)c1	inactive
O=C(N/N=C/c1ccccn1)C12CC3CC(CC(C3)C1)C2	inactive
Cc1cc(-n2nc(C)cc2C)n2ncc(-c3ccccc3)c2n1	inactive
CCc1c2c(nc3ccc(O)cc13)-c1cc3c(c(=O)n1C2)COC(=O)[C@]3(O)CC	0.0061 µM (active)
CCCCCCCCn1c2c(c(=N)c3c1CCC3)CCCC2	0.891 µM (active)
O=C(OCCN1CCOCC1)c1cccnc1Nc1cccc(C(F)(F)F)c1	inactive
C[C@@H]1CCC[C@H](C)N1CCCC(O)(c1ccccc1)c1ccccn1 (some centres undefined)	inactive
CC1CCCCC1NC(=O)/C(C#N)=C/C=C/c1ccccc1[N+](=O)[O-] (centres undefined)	3.16 µM (active)
Oc1ccc2ccccc2c1N=Nc1nccs1	3.55 µM (active)
CCc1ccc(CNC(=O)C2CCN(c3nnc(C)c4c(C)n(-c5ccc(C)cc5)nc34)CC2)cc1	31.6 µM (active)
CCCCCc1c(-c2ccc(OC)c(OC)c2)ncn1CCc1ccccc1OC	inactive
CCOC(=O)c1cccc(NC(=O)c2cc(CN3CCCC3)on2)c1	inactive
CCc1nc2c(cnn2-c2ccc(C)cc2)c(=O)n1-c1ccc(C)cc1	inactive
COC(=O)c1sc(NC(=S)NC(=O)c2ccc(C)cc2)nc1C	inactive
COc1ccccc1CNC(=O)NCc1noc2ccc(C)cc12	inactive
Cc1cc(N/C=C\C(=O)c2ccc(Cl)c(Cl)c2)no1	inactive
O=C(CSc1nc2c(c(=O)[nH]1)CN(Cc1ccc3c(c1)OCO3)CC2)Nc1cc(F)ccc1F	inactive
C/C(=N\NC(=O)c1ccccc1F)c1ccccn1	3.98 µM (active)
O=C(Nc1cccc(-c2cccc(Cl)c2)c1)C1CCN(C2CCC2)CC1	28.2 µM (active)
COc1ccc(OCC(O)CNCCNc2nccc(C(F)(F)F)n2)cc1 (centres undefined)	inactive
c1c2c(cc3sc(N4CCCCC4)nc13)OCCO2	7.94 µM (active)
O=C(N/N=C\c1ccc(Br)cc1)c1ccc(Cn2cccn2)o1	inactive

Structure (SMILES)	Potency
COc1ccc(C2CC(c3ccccc3)=NN2C(=O)c2ccc(Cl)c([N+](=O)[O-])c2)cc1 (centres undefined)	28.2 µM (active)
CN(C)CCN(C(=O)C1CCCCC1)c1nc2cc3c(cc2s1)OCO3	inactive
Cc1ccc(-n2c(SCC(=O)Nc3cccc(F)c3)nc3c(oc4ccccc43)c2=O)cc1C	inactive
Cc1cc(NC(=O)/C=C/C(=O)N(c2ccccc2C)C(C(=O)NC2CCCC2)c2ccc(F)cc2)no1 (centres undefined)	10 µM (active)
Cc1oc2ccc(O)c(CN3CCOCC3)c2c1C(=O)Nc1cccc(Cl)c1C	inactive
Cc1ccccc1Cn1nc(C)c(NC(=O)c2cc(-c3ccc(F)cc3)on2)c1C	inactive
Cc1nc2ccccc2nc(C)c1=NOCc1ccc(Cl)cc1Cl	inactive
CCN(CC)CCNC(=O)c1cc(S(C)(=O)=O)ccc1OC	inactive
COC1C(CO)OC(n2cnc3c(=S)nc(N)[nH]c32)C1O (centres undefined)	inactive
CC(Nc1ccc(-c2nc(-c3ccco3)no2)cc1[N+](=O)[O-])c1ccccc1 (centres undefined)	inactive
COc1ccc(NC(=O)C2CCCN(S(=O)(=O)c3c(C)[nH]c(=O)[nH]c3=O)C2)c(OC)c1 (centres undefined)	inactive
O=C1CC(c2nnc(Cc3ccc(Cl)cc3)o2)CN1c1ccccc1 (centres undefined)	inactive
COc1ccc(-c2nnc(SCC(=O)Nc3ccccc3C)o2)cc1OC	inactive
COC(=O)c1nc(NC(=O)c2ccccc2)n[nH]1	inactive
CCOC(=O)c1cnc(-n2nc(C)cc2C)nc1NNc1cc(C)nc(-c2ccccc2)n1	7.08 µM (active)
CN(O)C(=S)c1ccccc1	3.98 µM (active)
COc1cc(OC)c(NC(=O)c2cnc(N3CCCC3)nc2C)cc1Cl	inactive
CCCS(=O)(=O)N1CCC(n2c(C(F)(F)F)nc3cccnc32)CC1	inactive
O=C(COc1ccc(Cl)cc1Cl)N/N=C/c1ccccn1	inactive
CC(C)(C)NC(=O)NC(=O)COC(=O)Cc1ccc(Cl)cc1Cl	inactive
CC[C@]12C=CCN3CC[C@@]4(c5cc([C@@]6(C(=O)OC)C[C@H]7C[C@@H](C(C)(F)F)CN(Cc8c6[nH]c6ccccc86)C7)c(OC)cc5N(C)[C@H]4[C@@](O)(C(=O)OC)[C@H]1OC(C)=O)[C@@H]32	inactive
N#Cc1ccccc1Cn1cnc2nc3c(cc2c1=O)CCCC3	inactive
COc1cccc(CNC(=O)C(=O)NCC(c2cccs2)S(=O)(=O)c2ccccc2)c1 (centres undefined)	inactive
CCC1CCCCN1Cc1c(O)ccc2c(=O)c(Oc3ccccc3Cl)c(C(F)(F)F)oc12 (centres undefined)	inactive
Cc1ccc(-c2ncc(Cl)cc2-c2ccc(S(C)(=O)=O)cc2)cn1	inactive

Structure (SMILES)	Potency
Cc1c(Cl)cccc1NC(=O)C(=O)NCCc1csc2nc(-c3ccccc3F)nn12	inactive
CCc1nc2c(OCc3cccc(OC)c3)cccn2c1N(C)C(=O)C(C)C	inactive
Fc1ccc2[nH]c3c(N4CCSCC4)ncnc3c2c1	15.8 µM (active)
CCC(=O)Nc1c(C(=O)N2CCN(c3ccc(F)cc3)CC2)oc2ccccc12	inactive
CC(C)Oc1ccc(CN2CCC(n3nccc3NC(=O)c3cccnc3)CC2)cc1	inactive
COC(=O)c1c(NC(=O)C(C)Oc2ccc(Cl)c(C)c2)sc(C)c1C (centres undefined)	inactive
Cn1c(=O)nc2n(-c3ccc(Br)cc3)c3cccc(Cl)c3cc-2c1=O	inactive
CCOC(=O)c1c(C)[nH]c(C)c1S(=O)(=O)N1CCCC(C(=O)NCc2ccccc2Cl)C1 (centres undefined)	inactive
O=C(/C=C/Sc1ncn[nH]1)c1ccc(Cl)cc1	25.1 µM (active)
COc1ccc2c(c1)c(=Cc1ccc(N(C)C)cc1)c1cc(-c3ccccc3)[n+](C)n12	8.91 µM (active)
Cc1cc(C)cc(Nc2ncnc3onc(-c4ccc(F)cc4)c23)c1	inactive
COc1ccccc1NC(=O)CC(NCCN(C)C)C(=O)O (centres undefined)	inactive
O=C(CSc1cccc2cccnc12)N/N=C/c1cccnc1	22.4 µM (active)
O=C(CSc1ncn[nH]1)Nc1ccc(Br)cc1Br	inactive
Cc1nnc(SCc2cc(=O)c3cc(F)ccc3[nH]2)n1C	inactive
CCCCOCCOC(=O)c1cccnc1	inactive
CNN/C(N=Cc1ccc([N+](=O)[O-])s1)=N\S(=O)(=O)c1cc(C)c(Cl)cc1SCc1ccccc1	inactive
Cc1cc(O)ccc1-c1cc(C(=O)NCc2cc(C(F)(F)F)cc(C(F)(F)F)c2)[nH]n1	inactive
COc1ccc(CCNC(=O)CCc2ccccc2O)cc1OC	inactive
COc1ccccc1OCCNCC(O)COc1cccc2[nH]c3ccccc3c12 (centres undefined)	28.2 µM (active)
Cc1ccc(S(=O)(=O)c2nc(-c3cccs3)oc2NCc2cccnc2)cc1	inactive
O=C(OCC(O)CO)c1ccccc1Nc1ccnc2c(C(F)(F)F)cccc12 (centres undefined)	inactive
CC=C(C(=CC)c1ccc(O)cc1)c1ccc(O)cc1	inactive
COc1ccc(OC)c(CNC(=O)Cn2nc(C)c3c(C)n(-c4ccccc4)nc3c2=O)c1	inactive
